Compound activity as filed in PubChem BioAssay.
TDP1 block: qHTS Assay for Inhibitors of Tyrosyl-DNA Phosphodiesterase (TDP1) | hit rate 0.28% among 350,000 | Potency, µM (series often up to 130 µM), for the others: at the top dose activity change, negative = inhibition, usual class: inhibitors | recombinant TDP1, AlphaScreen DNA substrate cleavage | AID 485290, 2010 | Tyrosyl-DNA phosphodiesterase 1 (Homo sapiens), Q9NUW8; note: % is set by controls: 0 for no effect and ±100 for the full control effect; nearly all actives have a fitted effect of over 40% in size
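Recombinant E. coli-expressed Tdp1 (1 nM) preincubated with compound 15 min at RT, then 5'-biotin/3'-phosphotyrosine-FITC DNA substrate (15 nM) added for 5 min. AlphaScreen beads (10 ug/ml) added, 10 min RT; tyrosine-FITC cleavage read as signal loss.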
POLH inh: qHTS for Inhibitors of Polymerase Eta; DNA polymerase eta (Homo sapiens), Q9Y253; recombinant Pol eta, fluorescent DNA replication assay; Potency, µM (titrated, usually from 114 µM), for the others: top-dose activity change, negative = inhibition, usual class: inhibitors; hit rate 1.2% among 390,000; note: % is set by controls: 0 for no effect and ±100 for the full control effect
Target sequence (Q9Y253 whole entry, looked up): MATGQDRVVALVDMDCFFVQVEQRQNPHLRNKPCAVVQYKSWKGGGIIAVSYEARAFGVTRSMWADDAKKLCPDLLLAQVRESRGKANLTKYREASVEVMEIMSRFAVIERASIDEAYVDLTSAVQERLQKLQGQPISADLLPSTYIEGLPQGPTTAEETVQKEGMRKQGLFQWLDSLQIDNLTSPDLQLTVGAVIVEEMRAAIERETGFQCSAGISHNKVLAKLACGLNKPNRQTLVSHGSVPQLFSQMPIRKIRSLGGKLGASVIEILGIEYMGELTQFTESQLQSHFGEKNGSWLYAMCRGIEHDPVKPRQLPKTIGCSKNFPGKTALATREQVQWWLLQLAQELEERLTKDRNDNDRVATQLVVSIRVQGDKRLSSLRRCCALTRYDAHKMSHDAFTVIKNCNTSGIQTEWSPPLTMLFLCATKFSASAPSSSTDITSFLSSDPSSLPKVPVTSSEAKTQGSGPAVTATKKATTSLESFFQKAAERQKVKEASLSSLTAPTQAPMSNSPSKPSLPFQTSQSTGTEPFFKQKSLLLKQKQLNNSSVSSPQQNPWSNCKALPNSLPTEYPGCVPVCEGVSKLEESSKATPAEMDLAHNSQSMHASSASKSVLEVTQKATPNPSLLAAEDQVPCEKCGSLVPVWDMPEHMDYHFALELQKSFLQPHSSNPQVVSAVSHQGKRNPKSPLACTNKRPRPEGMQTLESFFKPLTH
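Pol eta at 10 nM preincubated with compounds 15 min at room temperature; reaction started with fluorescent substrate (50 nM final) and read kinetically at 0 and 10 min.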
FEN1 inh: qHTS Assay for the Inhibitors of Human Flap endonuclease 1 (FEN1). P39748. Recombinant FEN1 flap cleavage, fluorescence, 15 min. Potency, µM (series often up to 114 µM), for the others: at the top dose activity change, negative = inhibition, usual class: inhibitors. hit rate 0.35% among 390,000; note: % is set by controls: 0 for no effect and ±100 for the full control effect; nearly all actives have a fitted effect of over 65% in size
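In this screen, 50 nM flap DNA substrate was added to 10 nM FEN1 pretreated with compound for 15 min at room temperature; cleavage was followed with reads at 0 and 15 min, and Hill fitting gave concentration–response parameters.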
POLB inh: qHTS Assay for Inhibitors of DNA Polymerase Beta; P06746; Pol beta primer extension/strand displacement, fluorescence kinetic; Potency, µM (highest dose often 114 µM), inactives show at the highest dose activity change, negative = inhibition, actives largely listed as inhibitors; hit rate 1.3% among 340,000; note: % is set by controls: 0 for no effect and ±100 for the full control effect
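Kinetic readout of DNA synthesis with strand displacement by Pol beta. Compound and 10 nM enzyme sit 15 min at room temperature; 50 nM substrate starts the reaction, read immediately and at 10 min.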
Pol kappa inh: qHTS for Inhibitors of Polymerase Kappa | hit rate 0.53% among 400,000 | purified Pol kappa, fluorescent DNA synthesis assay, 10 min | Potency, µM (doses to about 107 µM), inactives show at the top dose activity, negative = inhibition, usual class: inhibitors; note: % is set by controls: 0 for no effect and ±100 for the full control effect
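Fluorescent qHTS in 1536-well format: enzyme (10 nM) and compound sat 15 min at room temperature before 50 nM substrate (final) was added. Signal taken at 0 and 10 min; no-enzyme buffer wells were negative controls.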
Pol iota inh: qHTS for Inhibitors of Polymerase Iota | Pol iota fluorescent replication assay, 10 min | hit rate 1% among 390,000 | DNA polymerase iota (Homo sapiens), Q9UNA4 | Potency, µM (doses to about 115 µM), for inactives: top-dose activity, negative = inhibition, actives largely listed as inhibitors
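Fluorescent replication assay read twice, at 0 min and 10 min after adding 50 nM (final) substrate. Enzyme (10 nM) and compounds were first incubated 15 min at room temperature; enzyme-free buffer wells were negative controls.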
Active calls of the source: *; ? = inconclusive; / = no result shown; ! = not active in a repeat; [ ] = another dose, or the depositor's remark. Shown are actives, neighbours in structure and some others; about 2.4% of the full set was active somewhere. Calls come from the whole dose curve; as a rule, active = well fitted curve in the direction sought with a large enough effect; inconclusive = small, poorly fitted or top-dose-only effect, or another doubt; inactive = no such curve, though single readings can be large; an effect the other way counts as inactive or inconclusive. Potency is the fitted concentration of half-maximal effect.

SMILES	TDP1 block	POLH inh	FEN1 inh	POLB inh	Pol kappa inh	Pol iota inh
COc1cc2nc(CCc3nc4cc(OC)c(OC)cc4[nH]3)[nH]c2cc1OC	/	/	-34%	/	3.2µM*	2.5µM*
CCc1ccc(OCC(=O)Nc2ccc(-c3nc4ccccc4o3)c(O)c2)cc1	1%	?	4%	2.2µM*	-15%	0%
COC(=O)CCC(=O)OC1(C)C(=O)C2=CN(CCc3ccccn3)C(c3ccc(OC)cc3)=CC2=C(Br)C1=O (stereo not given)	4%[21 µM]	32µM*	-14%	/	-16%	?
CCc1ccc(-c2csc(NC(=O)C3CC(=O)N(c4ccc5c(c4)OCCO5)C3)n2)cc1 (stereo not given)	3%	-18%	?	?	-29%	89µM*
C#CCOCCOCCOCCNc1nc(N2CCN(C(=O)CCCCCCCCCCNC(=O)Cn3cc(CCCCCN)nn3)CC2)nc(N2CCN(C(=O)CCCCCCCCCCNC(=O)[C@@H]([C@H](C)O)n3cc(C)nn3)CC2)n1	4%	-16%	?	/	-18%	?
Cc1ccccc1-c1cc2c(nn1)-c1ccccc1C2=O	6%	-14%	-5%	-2%	-6%	16µM*
O=C1[O][Bi][O]c2ccccc21	35µM*	/	/	/	-2%[60.1 µM]	/
COc1ccc(N2CCN(S(=O)(=O)c3ccc(-n4cnnn4)c(C)c3)CC2)cc1	?	32µM*	-16%	28µM*	?	?
O=c1oc(-c2ccccc2)nc2sc3c(c12)CCC3	/	?	4%	11µM*	79µM*	?
Cc1sc2nc3c(SC(C)C(=O)O)cc(C(=O)c4ccccc4O)cn3c(=O)c2c1C (stereo not given)	4%	?	-28%	?	-25%	?
Cc1ccc(CN(Cc2cc3cc4c(cc3[nH]c2=O)OCCO4)Cc2nnnn2Cc2ccco2)cc1	/	?	-15%	28µM*	71µM*	20µM*
O=C(Cn1nnnc1-c1ccccc1F)Nc1ccc(OC(F)(F)F)cc1	2%	-12%	-13%	24%	0%	-9%
Cc1[nH][nH]c(=O)c1C(c1c(C)[nH][nH]c1=O)c1cn(Cc2ccccc2Cl)c2ccccc12	10%	?	-30%	-15%	-15%	5.6µM*
O=C(O)C(O)c1ccco1 (stereo not given)	3%	3.5µM*	?	2.2µM*	20µM*	?
COC(=O)/C=C1/SC(=Nc2ccc(Cl)c(Cl)c2)NC1=O	0%	79µM*	12%	24%	-10%	-26%
O=C1/C(=C\c2ccc(Br)o2)Cc2ccccc21	5%	?	9%	40µM*	-9%	?
Cc1nc2c(C(=O)NCCc3ccccc3)c[nH]n2c(=O)c1Cc1ccccc1F	9%	3%	-2%	?	-24%	79µM*
CCOC1(OCC)OC(c2ccccc2)=C(C#N)C(C=Cc2ccccc2)C1(OCC)OCC (stereo not given)	/	-13%	/	/	/	/
Cc1ccc(-c2csc3ncnc(SCc4ccc(C(=O)O)cc4)c23)cc1	5%	79µM*	-20%	?	7%	-24%
O=C(c1ccco1)N(CCC(c1ccccc1)c1ccco1)Cc1ccco1 (stereo not given)	/	2.8µM*	?	6.3µM*	25µM*	22µM*
Cc1cc(C)cc(Nc2cc(C(=O)NC3CCC(C)CC3)c3ccccc3n2)c1 (stereo not given)	-2%	89µM*	-13%	-27%	-27%	-8%
CCOc1ccc2oc(C(=O)Nc3nccs3)c(C)c2c1	-9%	22µM*	-6%	/	-2%	20%
CC(C)Oc1ccc(CNC(=O)C2CCN(C(=O)N3CC(C)Oc4ccccc43)CC2)cc1 (stereo not given)	-3%	-10%	-6%	-4%	-2%	24%
CCOc1ccccc1C(=O)N/N=C/c1coc2ccc(C)cc2c1=O	35µM*	?	11%	56%	-3%	?
COC(=O)c1sc2cccc(F)c2c1S(=O)(=O)N1CCN(c2cccc(C)c2)C(C)C1 (stereo not given)	8%	-24%	16%	1%	-3%	5%
